Screens as filed in PubChem.
The list is not random: actives were taken first. Their share in the collection is about 3.8%.
tim23-1 inh: tim23-1 yeast growth inhibition; S. cerevisiae tim23-1 growth, BacTiter-Glo luminescence, 24 h; inhibition, % at 20 µM; hit rate 1.3% among 330,000;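 active = growth inhibition of the mutant yeast at or above 50%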;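 also: temperature-sensitive mutant grown at 25 °C; plate controls were DMSO-treated mutant yeast for no effect and medium wells lacking yeast for full effect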
Yeast superoxide: caloric restriction mimetics inhibiting age-related superoxide in yeast; hit rate 0.18% among 330,000; AID 2690; superoxide response (% of plate mean), % at 10 µM; S. cerevisiae aged cells, superoxide DHE fluorescence; active compounds read low;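 active = superoxide response under a set limit, about three screen SD below normal, cut at about 65% in these data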;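 also: yeast aged for seven days with compound at 30 °C before DHE staining; 100% = average MFI of all compound-treated wells on the plate with controls excluded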
NALP3 yeast inh: NALP3 inhibition in yeast | inhibition, % at 10 µM | AID 2825 | hit rate 0.39% among 330,000 | Yeast reconstituted NLRP3/ASC/caspase-1, beta-gal luminescence, 24 h;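 active = inhibition of 50% or more; inactive = inhibition below 50%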;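 also: plate controls were induced DMSO wells for no effect and uninduced yeast grown without galactose for full effect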
tim10-1 inh: tim10-1 yeast growth inhibition | inhibition, % at 20 µM | hit rate 2.2% among 330,000 | S. cerevisiae tim10-1 ts strain growth, BacTiter-Glo, 24 h;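 active = inhibition of at least 40%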;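 also: mutant grown at 25 °C; 0% = DMSO wells with yeast and 100% = wells holding no yeast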
TIM10 inh: TIM10 yeast growth inhibition. AID 463195. S. cerevisiae TIM10 strain growth, BacTiter-Glo luminescence, 24 h. hit rate 1.4% among 330,000. inhibition, % at 10 µM;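 active = inhibition of 40% or more at the single tested concentration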;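 also: wild-type TIM10 isogenic control strain grown at permissive 25 °C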
tim10-1 conf: tim10-1 yeast growth inhibition, confirmed | AID 463213 | shares compounds with tim10-1 inh | hit rate 56% among 7,400 | inhibition, % at 20 µM | S. cerevisiae tim10-1 ts strain growth, BacTiter-Glo, 24 h;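 active = inhibition of yeast growth at or above a set limit in either of two repeat tests at 20 µM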;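 also: tim10-1 mutant grown at permissive 25 °C to find synthetic lethal compounds; 0% = DMSO yeast wells and 100% = medium wells without yeast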
Active calls of the source: *; nt = no result given.

SMILES	tim23-1 inh	Yeast superoxide	NALP3 yeast inh	tim10-1 inh	TIM10 inh	tim10-1 conf
C/C(=N\NC(=O)COc1ccc(C(C)(C)C)cc1)c1ccc2c(c1)OCCO2	25	99	3	41*	16	20
COCCn1c(SCC(=O)Nc2cccnc2Cl)nc2ccccc21	6	107	6	4	4	nt
O=C(NCCc1nnc2ccc(NCC3CCCO3)nn12)c1ccccc1 (configuration not stated)	16	89	14	12	-3	nt
Nc1ccccc1Nc1cc(-c2ccccc2)nn1-c1cccc(Cl)c1	48	102	22	44*	20	16
S=C(Nc1ccc(Nc2ccccc2)cc1)NC1CCCCCC1	6	81	16	43*	28	38*
COc1ccccc1-c1cc(C(=O)N2CCN(c3ccccc3OC)CC2)no1	40	95	11	48*	37	32*
CC1C2CC(C(CN(C)C)/C2=N/O)C1(C)C (configuration not stated)	16	77	0	44*	-5	9
COCCNC(=O)/C(C#N)=C/C(C)=C/c1ccccc1	42	73	2	53*	17	42*
CCOc1cc(/C=N\Nc2nc(Nc3ccccc3)nc(N3CCOCC3)n2)ccc1OC(=O)c1ccco1	20	93	4	42*	28	27
Cc1ccc(CNC(=O)Cn2cnc3c(OCc4ccccc4)ncnc32)o1	19	102	0	13	2	nt
COc1ccc(C(C[N+](=O)[O-])c2c(C)cc3ccccn23)cc1 (configuration not stated)	47	97	14	30	9	nt
CCOC(=O)C1=C(CC)Nc2ccccc2N=C1NC(=O)c1oc2ccccc2c1C	29	104	5	43*	27	-8
CCC(C(=O)OCC(=O)Nc1cc(Cl)cc(Cl)c1)c1ccccc1 (configuration not stated)	29	86	9	40*	24	26
Cc1ccc(S(=O)(=O)N(CC(=O)Nc2cccc([N+](=O)[O-])c2)C(=O)N2CCN(C)CC2)cc1	8	nt	-3	1	0	nt
COc1cccc(N2CCN(c3ccc4nnc(CCC(=O)Nc5ccccc5OC)n4n3)CC2)c1	12	99	4	3	15	nt
COc1ccccc1C(c1nnnn1CCc1ccccc1)N1CCN(c2ccccc2)CC1 (configuration not stated)	26	88	10	33	30	nt
COc1ccc(S(=O)(=O)N2CCN(C(=O)c3cccc(Cl)c3)CC2)cc1	41	101	16	56*	20	27
N/C(=N/OC(=O)c1cccc([N+](=O)[O-])c1)c1cccc([N+](=O)[O-])c1	-14	102	0	20	-26	nt
O=C1C2C3C=CC(CO)(O3)C2C(=O)N1c1ccccc1-c1ccccc1 (configuration not stated)	-5	77	-22	53*	19	87*
CCOc1ccccc1NC(=O)NC1(C(=O)NCc2cccnc2)CCCCC1	1	98	17	0	12	nt
Cc1ccc(-c2nc3c(c(=O)c4ccccc4n3C)c(=O)n2-c2ccc(F)cc2)cc1	9	105	4	-18	-7	nt
COC(=O)CCCC1=CC2=CC(=O)C(C)(OC(=O)c3ccc(Cl)nc3)C(=O)C2=CO1 (configuration not stated)	3	100	11	0	4	nt
COc1ccc(-c2cc(=O)oc3c(C)c(OC(C)C(=O)Nc4ccc(CN5CCOCC5)cc4)ccc23)cc1 (configuration not stated)	42	88	11	43*	10	-38
COc1ccc(NC(=O)COC(=O)c2ccc([N+](=O)[O-])o2)cc1Cl	-85	130	12	-136	-207	nt
O=C(Nc1ccccc1C(=O)N/N=C/c1ccco1)c1ccccc1	24	90	10	41*	12	26
SMILES	tim23-1 inh	Yeast superoxide	NALP3 yeast inh	tim10-1 inh	TIM10 inh	tim10-1 conf
CCCCCCCCCS(=O)(=O)N/N=C/c1cccc([N+](=O)[O-])c1	24	115	11	42*	14	30
CN(Cc1ccccc1)C(=C(Cl)Cl)C(=C1NCCN1)[N+](=O)[O-]	0	95	4	-12	-8	nt
O=C(CSc1nnc(SCc2ccccc2)s1)NNC(=S)Nc1ccccc1	33	97	14	46*	38	28
COc1cc(OC)cc(C(=O)N2CCN(Cc3ccccc3Br)CC2)c1	43	110	2	26	31	nt
O=C(Nc1ccc(NC(=O)c2ccncc2)cc1)c1ccncc1	9	97	4	6	7	nt
O=C(Nc1ccccc1Cl)C1C2CCC3C(CCC21)C3(Cl)Cl (configuration not stated)	9	91	14	17	2	nt
COc1cccc(NC(=O)C2(S(=O)(=O)c3ccc(Cl)cc3)CC2)c1	12	101	12	15	9	nt
COc1ccc(C(=O)NC(Cn2ccnc2)C(C)(C)C)cc1OC1CCN(C(C)C)CC1 (configuration not stated)	-10	93	12	4	-7	nt
Oc1cc(-c2ccccc2)c2ccccc2c1	47	88	-38	54*	7	51*
COc1ccc(C(c2c(C)[nH]n(C(N)=S)c2=O)C(C#N)C#N)cc1 (configuration not stated)	47	116	18	44*	18	24
CCCC(C)C(=O)Nc1nc(C)c(-c2csc(Nc3ccc(Cl)cc3)n2)s1 (configuration not stated)	39	104	-4	44*	30	19
COc1ccc(C(=O)NC(=S)NNC(=O)c2ccncc2)cc1Br	24	109	7	20	17	nt
c1ccc(-c2nc(-c3ccccn3)no2)cc1	19	95	12	-3	3	nt
COc1ccc(CNC(=O)c2nc(S(=O)(=O)Cc3ccccc3)ncc2Cl)cc1	42	133	-8	59*	29	31*
Clc1ccc(-c2nc3cnccn3c2NC2CCCC2)cc1	30	85	13	50*	23	23
Cn1c(-c2sccc2OCc2ccccc2)n[nH]c1=S	10	107	23	50*	9	16
Cc1cccc(Cc2cnc(N3C(=N)SC(C)C3=O)s2)c1 (configuration not stated)	-4	97	-14	26	27	nt
CCN(CC)CCNC(=O)c1cc2c(s1)-c1ccccc1SC2	-1	105	10	-56	8	nt
Cc1nn(CC(=O)N(CC(C)C)C2CCS(=O)(=O)C2)c(C)c1[N+](=O)[O-] (configuration not stated)	2	91	18	-3	-11	nt
CC1(C)Cc2c(sc(NC(=O)C(=O)N3CCCC3)c2C#N)CO1	27	80	2	41*	15	9
CCOc1cccc(-c2cc(-c3n[nH]c(=S)n3CC)c3ccccc3n2)c1	43	114	33	53*	30	26
OCCc1ccc(-c2ccc(Cl)cc2)o1	23	93	12	43*	16	25
Cc1noc(NS(=O)(=O)c2ccc(NC(=O)Nc3ccc(Cl)c(Cl)c3)cc2)c1C	15	111	13	46*	17	38*
CCCCNC(=S)N=Nc1c(O)[nH]c2ccccc12	44	111	3	47*	32	41*
Oc1ccc(/C=N/NC(=S)N/N=C/c2ccc(O)cc2)cc1	44	111	7	41*	30	31
